Measured values: ChEMBL document CHEMBL1961873, “Compounds: GSK PKIS; Assays: Nanosyn kinase panel” (2012)

Assays:
[1] = molecular target: Mitogen-activated protein kinase 3 (Homo sapiens) (UniProt P27361); conditions: at 1 µM;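 note: values are mean percent inhibition of MAPK3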
[2] = molecular target: SRSF protein kinase 3 (Homo sapiens) (UniProt Q9UPE1); conditions: at 0.1 µM
[3] = molecular target: SRSF protein kinase 3 (Homo sapiens) (UniProt Q9UPE1); conditions: at 1 µM
[4] = molecular target: Mitogen-activated protein kinase 14 (Homo sapiens) (UniProt Q16539); conditions: at 0.1 µM
[5] = molecular target: Mitogen-activated protein kinase 14 (Homo sapiens) (UniProt Q16539); conditions: at 1 µM
[6] = molecular target: Mitogen-activated protein kinase 11 (Homo sapiens) (UniProt Q15759); conditions: at 0.1 µM
[7] = molecular target: Mitogen-activated protein kinase 11 (Homo sapiens) (UniProt Q15759); conditions: at 1 µM
[8] = molecular target: T1, Mitogen-activated protein kinase 13 (Homo sapiens) (UniProt O15264); conditions: at 0.1 µM
T1 sequence (whole entry): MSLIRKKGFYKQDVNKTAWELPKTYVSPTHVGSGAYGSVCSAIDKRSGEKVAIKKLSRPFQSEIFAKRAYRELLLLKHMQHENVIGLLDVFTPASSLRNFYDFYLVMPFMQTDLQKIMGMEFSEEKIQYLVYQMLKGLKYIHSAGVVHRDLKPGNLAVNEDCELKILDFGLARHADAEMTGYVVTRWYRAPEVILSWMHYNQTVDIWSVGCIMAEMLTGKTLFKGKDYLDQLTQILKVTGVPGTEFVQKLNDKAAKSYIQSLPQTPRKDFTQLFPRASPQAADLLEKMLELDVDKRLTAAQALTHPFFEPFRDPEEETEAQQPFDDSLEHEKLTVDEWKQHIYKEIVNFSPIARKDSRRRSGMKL

[9] = molecular target: T1, Mitogen-activated protein kinase 13 (Homo sapiens); conditions: at 1 µM
[10] = molecular target: T2, Mitogen-activated protein kinase 12 (Homo sapiens) (UniProt P53778); conditions: at 0.1 µM
T2 sequence (whole entry): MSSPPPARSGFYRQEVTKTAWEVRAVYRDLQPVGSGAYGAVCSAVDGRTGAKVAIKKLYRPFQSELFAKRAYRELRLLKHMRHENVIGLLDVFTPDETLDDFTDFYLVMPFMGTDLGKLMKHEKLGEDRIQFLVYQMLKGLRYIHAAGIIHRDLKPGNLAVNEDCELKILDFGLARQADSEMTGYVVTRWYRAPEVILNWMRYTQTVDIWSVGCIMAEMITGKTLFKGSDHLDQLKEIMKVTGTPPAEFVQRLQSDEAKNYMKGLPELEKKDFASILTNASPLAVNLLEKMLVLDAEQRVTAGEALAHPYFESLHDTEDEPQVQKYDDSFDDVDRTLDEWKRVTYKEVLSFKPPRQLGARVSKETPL

[11] = molecular target: T2, Mitogen-activated protein kinase 12 (Homo sapiens); conditions: at 1 µM
[12] = molecular target: SRSF protein kinase 1 (Homo sapiens) (UniProt Q96SB4); conditions: at 0.1 µM
[13] = molecular target: SRSF protein kinase 1 (Homo sapiens) (UniProt Q96SB4); conditions: at 1 µM
[14] = molecular target: Phosphatidylinositol 4,5-bisphosphate 3-kinase catalytic subunit alpha isoform (Homo sapiens) (UniProt P42336); conditions: at 0.1 µM
[15] = molecular target: Phosphatidylinositol 4,5-bisphosphate 3-kinase catalytic subunit alpha isoform (Homo sapiens) (UniProt P42336); conditions: at 1 µM
[16] = molecular target: T3, Phosphatidylinositol 4,5-bisphosphate 3-kinase catalytic subunit delta isoform (Homo sapiens) (UniProt O00329); conditions: at 0.1 µM
T3 sequence (whole entry): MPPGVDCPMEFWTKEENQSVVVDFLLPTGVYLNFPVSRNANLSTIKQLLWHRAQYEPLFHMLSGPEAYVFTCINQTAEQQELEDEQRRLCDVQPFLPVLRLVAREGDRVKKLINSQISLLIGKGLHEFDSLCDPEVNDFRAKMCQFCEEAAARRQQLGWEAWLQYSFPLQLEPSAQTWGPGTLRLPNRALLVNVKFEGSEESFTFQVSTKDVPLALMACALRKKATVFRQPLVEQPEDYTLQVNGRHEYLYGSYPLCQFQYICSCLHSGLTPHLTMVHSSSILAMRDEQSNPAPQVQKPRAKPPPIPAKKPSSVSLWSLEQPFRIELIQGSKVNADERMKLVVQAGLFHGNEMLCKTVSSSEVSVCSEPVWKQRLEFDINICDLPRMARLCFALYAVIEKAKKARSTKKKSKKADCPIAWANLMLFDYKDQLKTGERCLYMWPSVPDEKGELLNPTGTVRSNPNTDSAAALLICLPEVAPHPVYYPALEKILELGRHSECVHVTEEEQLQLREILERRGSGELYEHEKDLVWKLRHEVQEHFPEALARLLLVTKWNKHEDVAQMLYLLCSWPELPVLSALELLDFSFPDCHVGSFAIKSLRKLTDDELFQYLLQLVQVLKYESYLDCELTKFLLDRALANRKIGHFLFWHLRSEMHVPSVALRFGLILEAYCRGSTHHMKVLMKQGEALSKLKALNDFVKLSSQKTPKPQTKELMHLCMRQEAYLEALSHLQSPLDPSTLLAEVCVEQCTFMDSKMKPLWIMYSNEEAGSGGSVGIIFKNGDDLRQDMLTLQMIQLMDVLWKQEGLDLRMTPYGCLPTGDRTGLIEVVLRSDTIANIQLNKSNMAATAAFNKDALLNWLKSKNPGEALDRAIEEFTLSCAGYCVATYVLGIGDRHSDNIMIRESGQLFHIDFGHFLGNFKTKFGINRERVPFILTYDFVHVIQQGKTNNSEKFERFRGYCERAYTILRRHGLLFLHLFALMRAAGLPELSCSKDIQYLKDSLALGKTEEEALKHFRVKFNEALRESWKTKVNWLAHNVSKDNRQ

[17] = molecular target: T3, Phosphatidylinositol 4,5-bisphosphate 3-kinase catalytic subunit delta isoform (Homo sapiens); conditions: at 1 µM
[18] = molecular target: Phosphatidylinositol 4-kinase beta (Homo sapiens) (UniProt Q9UBF8); conditions: at 0.1 µM
[19] = molecular target: Phosphatidylinositol 4-kinase beta (Homo sapiens) (UniProt Q9UBF8); conditions: at 1 µM
[20] = molecular target: Sphingosine kinase 1 (Homo sapiens) (UniProt Q9NYA1); conditions: at 0.1 µM;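 note: mean percent inhibition of SPHK1 activity, measured within the GSK PKIS screening panel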
Sequence of Sphingosine kinase 1 (Homo sapiens) (Q9NYA1 whole entry): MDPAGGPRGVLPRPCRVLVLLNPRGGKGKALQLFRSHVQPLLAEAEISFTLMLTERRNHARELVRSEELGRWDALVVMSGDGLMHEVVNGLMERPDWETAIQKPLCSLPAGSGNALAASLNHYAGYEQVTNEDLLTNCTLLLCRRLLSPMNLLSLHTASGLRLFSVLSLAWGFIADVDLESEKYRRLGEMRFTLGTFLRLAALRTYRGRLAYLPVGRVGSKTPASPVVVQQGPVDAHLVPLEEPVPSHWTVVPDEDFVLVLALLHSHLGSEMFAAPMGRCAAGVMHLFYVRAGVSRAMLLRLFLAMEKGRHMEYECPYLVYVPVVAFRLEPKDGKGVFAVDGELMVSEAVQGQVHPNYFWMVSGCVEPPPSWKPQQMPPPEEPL

Sequence of Mitogen-activated protein kinase 3 (Homo sapiens) (P27361 whole entry): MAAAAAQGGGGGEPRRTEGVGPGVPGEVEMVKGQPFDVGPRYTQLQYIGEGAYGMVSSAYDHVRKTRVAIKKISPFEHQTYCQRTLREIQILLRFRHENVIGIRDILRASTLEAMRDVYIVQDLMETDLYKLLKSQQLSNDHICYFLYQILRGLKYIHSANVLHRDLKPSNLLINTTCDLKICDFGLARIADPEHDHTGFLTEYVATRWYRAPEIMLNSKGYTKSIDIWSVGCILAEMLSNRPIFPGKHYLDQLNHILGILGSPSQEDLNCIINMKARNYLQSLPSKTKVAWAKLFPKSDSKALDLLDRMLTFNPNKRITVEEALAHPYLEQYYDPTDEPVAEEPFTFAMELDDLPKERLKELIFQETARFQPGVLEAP
Sequence of Mitogen-activated protein kinase 11 (Homo sapiens) (Q15759 whole entry): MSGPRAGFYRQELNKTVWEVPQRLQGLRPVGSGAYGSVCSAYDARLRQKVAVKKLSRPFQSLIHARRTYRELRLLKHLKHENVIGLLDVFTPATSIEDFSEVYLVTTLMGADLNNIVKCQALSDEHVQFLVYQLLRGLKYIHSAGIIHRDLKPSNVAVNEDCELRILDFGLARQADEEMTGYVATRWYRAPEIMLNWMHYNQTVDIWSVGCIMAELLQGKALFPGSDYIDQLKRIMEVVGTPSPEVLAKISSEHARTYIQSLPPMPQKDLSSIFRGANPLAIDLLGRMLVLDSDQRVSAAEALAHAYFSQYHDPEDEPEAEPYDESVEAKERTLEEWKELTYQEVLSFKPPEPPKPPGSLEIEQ
Sequence of SRSF protein kinase 1 (Homo sapiens) (Q96SB4 whole entry, canonical isoform): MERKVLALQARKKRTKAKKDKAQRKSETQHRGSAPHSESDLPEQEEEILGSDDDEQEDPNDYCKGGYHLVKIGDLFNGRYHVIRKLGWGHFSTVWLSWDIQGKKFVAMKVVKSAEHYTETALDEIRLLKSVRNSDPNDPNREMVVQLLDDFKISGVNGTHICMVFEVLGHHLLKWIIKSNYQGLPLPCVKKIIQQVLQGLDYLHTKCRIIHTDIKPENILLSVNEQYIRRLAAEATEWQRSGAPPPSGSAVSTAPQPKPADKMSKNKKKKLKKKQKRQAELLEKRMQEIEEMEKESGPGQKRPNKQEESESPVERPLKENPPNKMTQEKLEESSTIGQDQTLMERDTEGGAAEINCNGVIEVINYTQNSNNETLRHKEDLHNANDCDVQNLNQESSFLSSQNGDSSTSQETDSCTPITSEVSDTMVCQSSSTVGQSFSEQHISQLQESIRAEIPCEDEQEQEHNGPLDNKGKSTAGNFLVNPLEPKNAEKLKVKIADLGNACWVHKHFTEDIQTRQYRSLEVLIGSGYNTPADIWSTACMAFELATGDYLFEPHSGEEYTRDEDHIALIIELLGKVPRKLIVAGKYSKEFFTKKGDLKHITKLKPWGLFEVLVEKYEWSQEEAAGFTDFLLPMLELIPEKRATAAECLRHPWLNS
Sequence of Mitogen-activated protein kinase 14 (Homo sapiens) (Q16539 whole entry): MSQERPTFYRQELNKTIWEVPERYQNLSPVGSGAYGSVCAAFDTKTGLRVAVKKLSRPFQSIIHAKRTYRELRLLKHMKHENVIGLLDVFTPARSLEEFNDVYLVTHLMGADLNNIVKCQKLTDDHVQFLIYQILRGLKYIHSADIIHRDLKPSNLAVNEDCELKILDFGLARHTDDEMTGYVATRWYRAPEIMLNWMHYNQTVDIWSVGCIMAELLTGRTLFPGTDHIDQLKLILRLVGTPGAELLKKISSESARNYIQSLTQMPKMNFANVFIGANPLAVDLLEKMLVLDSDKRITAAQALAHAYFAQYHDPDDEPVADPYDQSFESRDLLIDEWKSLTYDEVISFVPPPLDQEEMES
Sequence of SRSF protein kinase 3 (Homo sapiens) (Q9UPE1 whole entry): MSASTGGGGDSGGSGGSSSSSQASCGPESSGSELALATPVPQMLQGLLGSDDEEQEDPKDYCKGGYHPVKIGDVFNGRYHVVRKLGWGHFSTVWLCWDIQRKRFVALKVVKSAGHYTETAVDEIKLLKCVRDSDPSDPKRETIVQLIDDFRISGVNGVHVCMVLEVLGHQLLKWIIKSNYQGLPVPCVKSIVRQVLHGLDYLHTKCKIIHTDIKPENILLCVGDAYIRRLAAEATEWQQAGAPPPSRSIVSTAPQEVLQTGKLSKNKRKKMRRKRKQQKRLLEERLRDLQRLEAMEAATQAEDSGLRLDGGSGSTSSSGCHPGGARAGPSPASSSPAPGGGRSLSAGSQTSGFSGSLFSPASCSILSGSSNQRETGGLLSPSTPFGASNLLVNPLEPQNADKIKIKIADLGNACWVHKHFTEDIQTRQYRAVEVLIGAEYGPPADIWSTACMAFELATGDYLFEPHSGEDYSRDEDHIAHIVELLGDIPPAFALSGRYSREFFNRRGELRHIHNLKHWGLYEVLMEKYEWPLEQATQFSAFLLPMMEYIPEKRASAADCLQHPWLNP
Sequence of Phosphatidylinositol 4,5-bisphosphate 3-kinase catalytic subunit alpha isoform (Homo sapiens) (P42336 whole entry, canonical isoform): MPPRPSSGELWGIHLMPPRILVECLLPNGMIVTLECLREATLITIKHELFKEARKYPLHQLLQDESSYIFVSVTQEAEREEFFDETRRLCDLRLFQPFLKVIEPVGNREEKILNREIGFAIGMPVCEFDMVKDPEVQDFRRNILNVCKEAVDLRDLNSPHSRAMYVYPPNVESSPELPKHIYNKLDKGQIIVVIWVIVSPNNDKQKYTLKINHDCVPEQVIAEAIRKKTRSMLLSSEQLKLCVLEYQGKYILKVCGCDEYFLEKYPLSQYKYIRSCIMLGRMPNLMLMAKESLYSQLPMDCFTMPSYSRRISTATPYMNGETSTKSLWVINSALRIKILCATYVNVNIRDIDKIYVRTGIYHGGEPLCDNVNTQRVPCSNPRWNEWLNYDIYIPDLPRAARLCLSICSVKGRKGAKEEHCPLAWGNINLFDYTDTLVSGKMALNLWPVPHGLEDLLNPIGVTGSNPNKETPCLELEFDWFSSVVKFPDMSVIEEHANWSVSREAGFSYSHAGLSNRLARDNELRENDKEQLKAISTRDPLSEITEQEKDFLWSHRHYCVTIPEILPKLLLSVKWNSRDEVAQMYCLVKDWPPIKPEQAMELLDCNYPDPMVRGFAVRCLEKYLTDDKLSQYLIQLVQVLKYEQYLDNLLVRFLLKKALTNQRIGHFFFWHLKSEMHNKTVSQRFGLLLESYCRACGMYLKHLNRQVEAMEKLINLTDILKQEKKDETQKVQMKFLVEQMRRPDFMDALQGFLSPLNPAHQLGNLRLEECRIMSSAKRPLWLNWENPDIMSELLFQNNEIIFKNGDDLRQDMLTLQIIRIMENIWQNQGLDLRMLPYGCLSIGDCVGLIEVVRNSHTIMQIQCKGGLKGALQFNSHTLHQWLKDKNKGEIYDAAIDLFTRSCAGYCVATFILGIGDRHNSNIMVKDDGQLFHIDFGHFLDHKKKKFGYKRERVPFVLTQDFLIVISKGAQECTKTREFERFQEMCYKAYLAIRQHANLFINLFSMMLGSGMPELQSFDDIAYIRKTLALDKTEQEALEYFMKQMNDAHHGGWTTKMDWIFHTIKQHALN
Sequence of Phosphatidylinositol 4-kinase beta (Homo sapiens) (Q9UBF8 2-816 limits assumed): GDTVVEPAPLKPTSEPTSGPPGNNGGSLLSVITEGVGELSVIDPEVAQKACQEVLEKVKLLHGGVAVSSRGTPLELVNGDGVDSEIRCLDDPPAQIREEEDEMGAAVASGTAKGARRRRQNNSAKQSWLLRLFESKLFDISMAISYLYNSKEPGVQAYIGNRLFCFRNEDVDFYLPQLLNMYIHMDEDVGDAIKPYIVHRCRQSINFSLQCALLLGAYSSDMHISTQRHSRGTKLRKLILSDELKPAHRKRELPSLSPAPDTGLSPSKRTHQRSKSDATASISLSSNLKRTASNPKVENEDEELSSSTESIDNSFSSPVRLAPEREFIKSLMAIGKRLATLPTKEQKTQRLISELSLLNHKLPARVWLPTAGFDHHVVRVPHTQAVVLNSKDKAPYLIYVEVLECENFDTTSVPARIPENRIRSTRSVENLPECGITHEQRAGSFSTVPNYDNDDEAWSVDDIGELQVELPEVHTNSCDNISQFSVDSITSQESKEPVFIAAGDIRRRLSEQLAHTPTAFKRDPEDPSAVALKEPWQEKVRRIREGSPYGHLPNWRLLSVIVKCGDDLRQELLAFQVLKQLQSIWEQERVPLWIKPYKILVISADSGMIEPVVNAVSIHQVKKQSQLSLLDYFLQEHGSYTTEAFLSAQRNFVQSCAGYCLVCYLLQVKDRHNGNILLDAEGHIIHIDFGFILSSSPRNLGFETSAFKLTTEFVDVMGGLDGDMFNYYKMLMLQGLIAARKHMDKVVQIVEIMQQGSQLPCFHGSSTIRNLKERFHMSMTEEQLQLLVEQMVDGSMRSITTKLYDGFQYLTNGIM

Compound | inhibition [1] | inhibition [2] | inhibition [3] | inhibition [4] | inhibition [5] | inhibition [6] | inhibition [7] | inhibition [8] | inhibition [9] | inhibition [10] | inhibition [11] | inhibition [12] | inhibition [13] | inhibition [14] | inhibition [15] | inhibition [16] | inhibition [17] | inhibition [18] | inhibition [19] | inhibition [20]
Cc1ccc(C(=O)NC2CCCCC2)cc1-c1ccc(C(=O)NCC2CC2)cc1 | 0.88% | 1.95% | 0.5% | 5.36% | 17.4% | 4.59% | 14.2% | 1.77% | 2.53% | -0.98% | 1.27% | -2.04% | -2.48% | 1.35% | -0.53% | 1.89% | 1.33% | 3.97% | -5.9% | -7.61%
CCCN1CCC(Oc2cc(Nc3nc(Nc4cccc(F)c4C(N)=O)c4cc[nH]c4n3)c(OC)cc2Cl)CC1 | 2.9% | 0.09% | 3.91% | 0.2% | 3.85% | 0.2% | 0.06% | 0.04% | -0.16% | -0.75% | 0.42% | -0.3% | -0.85% | -1.23% | -1.07% | -0.45% | 0.08% | 3.96% | -2.71% | 0.48%
Nc1nc(-c2ccc3c(c2)C(=Cc2cc(Br)c(O)c(Br)c2)C(=O)N3)cs1 | 1.82% | -2.97% | -1.79% | 1.75% | -0.33% | -2.08% | 2.83% | -2.1% | -1.28% | -1.72% | -1.45% | 1.08% | 1.39% | 0.41% | 24.5% |  |  | 36.1% | 71.6% | 2.04%
COc1cc2ncn(-c3cc(OCc4ccccc4Cl)c(C(N)=O)s3)c2cc1OC | 1.75% | -0.61% | -1.33% | 2.7% | 18.4% | 1.39% | 4.07% | 0.95% | 0.78% | 1.88% | 0.85% | -1.26% | -1.23% | 0.86% | 19.6% | 0.19% | 18.4% | -5.9% | 1.54% | 2.8%
COc1ccc(-c2nn3ncccc3c2-c2ccnc(Nc3ccc(Cl)c(C(F)(F)F)c3)n2)cc1 | 4.01% | -2.03% | -0.79% | 4.58% | 36.1% | 2.93% | 16.8% | 0.64% | 1.01% | 1.67% | 0.36% | -1.95% | -0.38% | 1% | 10.4% | -0.59% | 2.57% | -1.86% | 0.08% | 19.3%
CN(C)c1cc2c(Nc3ccc4nc(Cc5ccccc5)[nH]c4c3)ncnc2cn1 | 4.66% | -0.28% | -1.52% | 6.65% | 9.66% | 1.34% |  | 1.99% | 5.16% | 5.41% | 2.45% | -1.74% | -1.6% | 7% | 8.83% | 7.22% | 8.91% | -2.6% | 5.38% | -1.38%
CCN1CCC(CC(=O)Nc2n[nH]c3nc(-c4cccs4)c(Br)cc23)CC1 | 0.02% | -0.78% | 2.42% | -3.19% | 0.26% | -1.99% | 3.07% | -0.36% | -1.98% | -1.67% | -2.22% | 1.28% | 1.67% | -1.25% | -0.57% | 0.69% | 2.28% | 4.28% | -0.5% | -0.97%
